The record followed here is PubChem BioAssay (NCI).

Assay [1] is described as follows: NCI Yeast Anticancer Drug Screen. Data for the rad50 strain (AID 155).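 Note: 0% = growth of vehicle-only cultures of the same strain.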 The settings on record: S. cerevisiae rad50 strain growth inhibition; at 50.0 µM; stronger effect = higher value. The essentials:
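Vehicle-treated cultures provide the reference for the growth inhibition reported for compound-exposed, repair-deficient yeast.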

Assay [2] can be described thus: NCI Yeast Anticancer Drug Screen. Data for the mec2-1 strain (AID 157). Conditions: S. cerevisiae mec2-1 strain, at 50.0 µM, stronger effect = higher value. In short, it runs like this:
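Strain: mec2-1 (DNA repair/cell cycle alteration). Compound exposure, then growth measured; inhibition expressed relative to vehicle.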

Assay [3] can be described thus: NCI Yeast Anticancer Drug Screen. Data for the sgs1 mgt1 strain (AID 161).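 Note: 0% = growth of cultures given vehicle only.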 Conditions: S. cerevisiae sgs1 mgt1 strain, at 50.0 µM, stronger effect = higher value. The essentials:
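Inhibition of yeast growth, normalised to vehicle-treated controls, is reported for a strain bearing genetic alterations in DNA damage repair.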

A short description of assay [4]: NCI Yeast Anticancer Drug Screen. Data for the cln2 rad14 strain (AID 165).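 Note: 0% = growth equal to vehicle treated cultures.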 Conditions: S. cerevisiae cln2 rad14 strain, at 50.0 µM, stronger effect = higher value. In short, it runs like this:
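Compounds are applied to the cln2 rad14 yeast strain, and growth is then compared with that of vehicle-treated cultures to give inhibition.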

Assay [5] in a line: NCI Yeast Anticancer Drug Screen. Data for the bub3 strain (AID 167). The settings on record: S. cerevisiae bub3 mutant strain, at 50.0 µM, stronger effect = higher value. In short, it runs like this:
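Mutant yeast screening strain plus compound; vehicle-treated cultures serve as the 0% inhibition reference.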

A short description of assay [6]: NCI Yeast Anticancer Drug Screen. Data for the mlh1 rad18 strain (AID 175). Conditions: S. cerevisiae mlh1 rad18 strain growth inhibition; at 50.0 µM; stronger effect = higher value. The essentials: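 Read-out is yeast growth inhibition, calculated against vehicle-only controls. The compound was applied to a strain engineered with DNA damage repair alterations.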

Compounds without any hit were thinned out: in the full panel of roughly 79,000, 15% have a hit. A number with no mark means an inactive call. Calls of active or inactive are those of the source. Cut-off read from the data, not from the text of the source: active = growth inhibition above about 70%; inactive = the rest.

Regarding `CC(=O)c1cc(C)oc1C`, the growth inhibition in assay [1] was -5.1%; in assay [2], -8.25%; in assay [3], -12.8%; in assay [4], -32.1%; in assay [5], 2.8%; in assay [6], 12.9%.

Take `N#CC1(Cl)CC2CC1C1N=NN(c3ccccc3)C21` (stereo unspecified): the growth inhibition in assay [1] is -24.6%; in assay [2], -15.3%; in assay [3], -0.25%; in assay [4], -58%; in assay [5] it was 25.6%; in assay [6] it was 0.75%.

Take `COc1cc(-c2ccc(NC(=O)N3CC3)c(OC)c2)ccc1NC(=O)N1CC1`: the growth inhibition in assay [1] is 8.8%; in assay [2] it was -2.5%; in assay [3], 8.3%; in assay [4] it was 19.4%; in assay [5], -0.4%; in assay [6], 10.7%.

Turning to `N#C/C(=C\c1cccnc1)c1ccc(Br)cc1`, the growth inhibition in assay [1] was 59.4%; in assay [2], 36.4%; in assay [3], 41.8%; in assay [4] it was 14.3%; in assay [5], 43.5%; in assay [6], 70% (active).

In the case of `COC1NC(=O)Oc2ccccc21` (stereo unspecified), the growth inhibition is -6.25% in assay [1]; 29.5% in assay [2]; -8.95% in assay [3]; -3.3% in assay [4]; -12.5% in assay [5]; -19.4% in assay [6].

For `COCCN1CC(=O)N2Cc3ccccc3CN2C(=O)C1`, the growth inhibition was -4.6% in assay [1]; -13.8% in assay [2]; -6.15% in assay [3]; -9.5% in assay [4]; -3% in assay [5]; -6.65% in assay [6].

As to `CCN1CCNC(=O)C1c1ccccc1` (stereo unspecified), the growth inhibition in assay [1] is -9.3%; in assay [2], 16.1%; in assay [3], -17.2%; in assay [4] it was 1.35%; in assay [5], -1.1%; in assay [6] it was 1.05%.

As for `C=CCN1CC2CON(C(=O)C(OC)(c3ccccc3)C(F)(F)F)C2C1C(C)C` (stereo unspecified), the growth inhibition was 2.05% in assay [1]; -17.7% in assay [2]; 9.15% in assay [3]; 18.2% in assay [4]; 24.2% in assay [5]; -5.85% in assay [6].

As for `CCOC(=O)c1sc(SC)nc1NC(=O)c1ccc([N+](=O)[O-])cc1`, the growth inhibition in assay [1] was -13.4%; in assay [2], -8.55%; in assay [3], -53%; in assay [4], -1.3%; in assay [5], -20.5%; in assay [6] it was -3.85%.

For `Nc1ccc(Cn2ccc(=O)[nH]c2=O)cc1`, the growth inhibition in assay [1] is -14.4%; in assay [2], 3.2%; in assay [3] it was 0.25%; in assay [4], -26.9%; in assay [5], -11.2%; in assay [6] it was -0.8%.

Turning to `Cc1c(-c2ccc3c(c2)OCO3)sc(N)c1C#N`, the growth inhibition in assay [1] is 5%; in assay [2], -15.5%; in assay [3] it was 12.2%; in assay [4], 4.25%; in assay [5], 20.6%; in assay [6], -7.75%.

In the case of `CC(C)=C=CC(C)(C)NS(=O)(=O)NC(C)(C)C=C=C(C)C`, the growth inhibition in assay [1] was 12.5%; in assay [2], -9.85%; in assay [3], 2.4%; in assay [4], 3.35%; in assay [5], -16.6%; in assay [6], 8.35%.

In the case of `NCCNC(c1ccccc1)C(O)c1ccccc1` (stereo unspecified), the growth inhibition in assay [1] is -8.7%; in assay [2] it was -0.7%; in assay [3] it was -1.25%; in assay [4], -33.9%; in assay [5] it was -41.2%; in assay [6], -4.25%.

Turning to `CCN(S(C)(=O)=O)S(C)(=O)=O`, the growth inhibition in assay [1] is -7.5%; in assay [2], -2.5%; in assay [3] it was -4.65%; in assay [4] it was -37%; in assay [5], 9.55%; in assay [6], -15.8%.

As for `O=C(O)CCSC1=NCCN1`, the growth inhibition is -32.8% in assay [1]; -44% in assay [2]; -26.1% in assay [3]; 16.6% in assay [4]; -42.9% in assay [5]; -10.6% in assay [6].

Take `O=c1ccnc2c1ccc1[nH]cccc12`: the growth inhibition is 1.35% in assay [1]; 6.25% in assay [2]; -13.9% in assay [3]; 1% in assay [4]; 8.6% in assay [5]; 13.3% in assay [6].

In the case of `CCCCCCCCCCCCCCCC(=O)OC/C=C/COC(=O)c1ccccc1`, the growth inhibition in assay [1] was 22.9%; in assay [2] it was -9.7%; in assay [3] it was -6.25%; in assay [4], -2.95%; in assay [5] it was 2.65%; in assay [6], -13%.

For `COC(=O)/C(C#N)=C1\NC(=O)c2ccccc21`, the growth inhibition in assay [1] is 30.1%; in assay [2] it was 16.1%; in assay [3], 11.6%; in assay [4], 30.8%; in assay [5] it was 11.5%; in assay [6] it was 26%.

Regarding `O=c1oc2ccc(Cl)cc2n1CN1CCOCC1`, the growth inhibition was 1.9% in assay [1]; -26.9% in assay [2]; 1.95% in assay [3]; 12.8% in assay [4]; -34.2% in assay [5]; 5.55% in assay [6].

As for `Cc1cc(Br)ccc1N`, the growth inhibition in assay [1] was -3.15%; in assay [2], 1.95%; in assay [3], -9.5%; in assay [4], -36.5%; in assay [5], 19.1%; in assay [6], 9.25%.

With `COc1ccc(C2OC(=N)C(=S)N2C)cc1O` (stereo unspecified), the growth inhibition was -5.9% in assay [1]; -15.6% in assay [2]; -13.2% in assay [3]; -22.7% in assay [4]; 2.5% in assay [5]; -4.15% in assay [6].
